“And” between values parts separate entries of the source, which are not always exact repeats. Equal values may be shown once. Compounds without any hit were thinned out: in the full panel of roughly 83,000, 20% have a hit.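 Single-concentration screen, 48 h exposure, 96-well plates. Endpoint: percent growth. Below 10 = active.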 Some compounds were tested as several samples or in several runs, with calls that do not always agree. The source made the active and inactive calls.
The compounds below were run on COLO 205 colon (assay: NCI-60 one-dose screen, 48 h (100 = growth as untreated, 0 = no growth, -100 = all killed)). Settings: 10 µM.
Protocol: Cells are grown in 96 well plates and exposed to the test compound for 48 hours. Compounds are tested at a single concentration, which is 10^-5 M for most compounds. The reported endpoint is percent growth (GI% or GIPRCNT), where numbers from 0 - 100% represent growth inhibition, and numbers from -100% - 0 represent cell death. For example, a value of 40 represents 60% growth inhibition. A value of 0 means no net growth occurred over the course of the experiment. A value of -40 indicates 40% of cells at the beginning of the experiment died by the end of the experiment. A value of -100 means all cells are dead at the end of the experiment.
NCI-60 Human Tumor Cell Lines Screen was performed using the standard one-dose NCI protocol, which is described in more detail at https://dtp.cancer.gov/discovery_development/nci-60/default.htm.
Compounds with GIPRCNT values below 10 were considered active. Activity score was based on GIPRCNT using the following formula: […]
Score is 0 for GIPRCNT values of 100 or above, 50 for GIPRCNT values of 0, and 100 for GIPRCNT values of -100.
With `CC1=C[C@H]2O[C@@H]3C[C@H]4OC(=O)/C=C\C=C\[C@H]([C@@H](C)O)OCC[C@@H](C)[C@H](O)C(=O)OC[C@@]2(CC1)[C@]4(C)[C@]31CO1` the growth was -57.8% (active).
`COc1cc2c(O[C@@H]3OC[C@H](OC(C)=O)[C@H](OC(C)=O)[C@H]3O)c3c(c(-c4ccc5c(c4)OCO5)c2cc1OC)C(=O)OC3` was tested, and the growth was 5.65% (active).
For `CC1=C2C(=O)[C@](C)(CO)C=C2C(=O)[C@](C)(O)C12CC2`, the growth was -12.1% (active).
For `CC1=C(CN(O)C(N)=O)C2=C(C)C3(CC3)[C@](C)(O)C(=O)C2=C1`, the growth was -11.9% (active).
`CC(=O)O[C@@H]1[C@@H]2O[C@H]2[C@@](C)(O)C(=O)[C@@H](C)C/C=C/[C@H]2[C@@H]3O[C@]3(C)[C@@H](C)C3[C@H](Cc4ccccc4)NC(=O)[C@@]312` (stereo not given in full) was tested, and the growth was 38.8% (inactive).
`COc1cc2c(O[C@@H]3OC[C@H](O)[C@H](O)[C@H]3O)c3c(c(-c4ccc5c(c4)OCO5)c2cc1OC)C(=O)OC3` was tested, and the growth was 11.6% (inactive).
For `CC1=C2C(=C[C@@](C)(COC(=O)c3ccc(S(=O)(=O)F)cc3)[C@@H]2O)C(=O)[C@](C)(O)C12CC2`, the growth was -58.5% (active).
With `C/C=C/CC(C)C(O)[C@H](NC(=O)[C@@H]1CCCN1C(=O)C(C)(C)NC(=O)CCCCCCCCC)C(=O)NC(C)(C)C(=O)N[C@@H](CCC(N)=O)C(=O)N[C@H](CCC(N)=O)C(=O)NC(C)(C)C(=O)NC(C)(C)C(=O)N[C@@H](CCC(N)=O)C(=O)N[C@H](CC(C)C)C(=O)N[C@H](CO)CC(C)C` (stereo not given in full) the growth was -82.7% (active) and -41.1% (active).
With `CCC(C)[C@H]1C(=O)O[C@H](C(C)C)C(=O)N(C)[C@@H](C(C)C)C(=O)O[C@H](C(C)C)C(=O)N(C)[C@@H](C(C)C)C(=O)O[C@H](C(C)C)C(=O)N1C` (stereo not given in full) the growth was -74.7% (active).
In the case of `N#Cc1c(-n2c(Br)c(Br)c3cc(Br)ccc32)[nH]c2c(Br)cc(Br)cc12`, the growth is reported as -89.6% (active).
For `CC1=C(CCC=NNC(N)=O)C2=C(C)C3(CC3)[C@@](C)(O)C(=O)C2=C1`, the growth was -86.4% (active).
With `CC(C)(O)/C=C/C(=O)[C@](C)(O)[C@H]1[C@H](O)C[C@@]2(C)[C@H]3CC=C4[C@@H](C[C@H](O)C(=O)C4(C)C)[C@]3(C)C(=O)C[C@]12C` the growth was 34.3% (inactive).
For `C/C=C/CC(C)C(O)[C@H](NC(=O)[C@@H]1CCCN1C(=O)C(C)(C)NC(=O)CCCCCCCCC)C(=O)N[C@@](C)(CC)C(=O)N[C@@H](CCC(N)=O)C(=O)N[C@H](CCC(N)=O)C(=O)NC(C)(C)C(=O)NC(C)(C)C(=O)N[C@@H](CCC(N)=O)C(=O)N[C@H](CC(C)C)C(=O)N[C@H](CO)CC(C)C` (stereo not given in full), the growth was -10.4% (active) and 50.9% (inactive).
`CC(C)=CCc1c2c(c(O)c3c1O[C@]14C(=C[C@@H]5C[C@H]1C(C)(C)O[C@@]4(C/C=C(/C)C(=O)O)C5=O)C3=O)C=CC(C)(C)O2` was tested, and the growth was -79.8% (active).
`C[C@@H]1C[C@H]2C(=O)O[C@@H](C)C(NC(=O)[C@H](Cc3cc(F)cc(F)c3)NC(=O)Nc3ccc(OS(=O)(=O)F)cc3)C(=O)N3CCC[C@H]3C(=O)N3CCO[C@H](C)[C@H]3C(=O)N[C@@H](CO)C(=O)N2C1` (stereo not given in full) was tested, and the growth was -19.1% (active).
For `CN(CCF)/N=N/c1nc[nH]c1C(N)=O`, the growth was 39.1% (inactive).
For `COC(=O)[C@H]1[C@@H](O)[C@@]2(O)c3c(OC)cc(OC)cc3O[C@@]2(c2ccc(OC)cc2)[C@@H]1c1ccccc1`, the growth was -71% (active).
For `C/C=C\C(=O)O[C@@H]1CC2O[C@@H]3C=C(C)C(=O)C[C@]3(C)[C@]1(C)[C@]21CO1`, the growth was -55.3% (active).
`COc1cccc2c1cc([N+](=O)[O-])c1c(C(=O)O)cc3c(c12)OCO3` was tested, and the growth was 18.1% (inactive).
With `COc1cc(C)c(-c2ccc(OC)c(=O)cc2C)c(OC)c1OC` the growth was -29.2% (active) and 94.5% (inactive).
For `NC1CCc2cc(O)c(O)cc2C1` (stereo not given), the growth was 80.7% (inactive).
In the case of `C/C=C/CC(C)C(O)[C@H](NC(=O)[C@@H]1CCCN1C(=O)C(C)(C)NC(=O)CCCCCCCCC)C(=O)N[C@@](C)(CC)C(=O)N[C@@H](CCC(N)=O)C(=O)N[C@H](CCC(N)=O)C(=O)NC(C)(C)C(=O)N[C@@](C)(CC)C(=O)N[C@@H](CCC(N)=O)C(=O)N[C@H](CC(C)C)C(=O)N[C@H](CO)CC(C)C` (stereo not given in full), the growth is reported as 104% (inactive) and -60.2% (active).
With `Cc1ccc(CNc2nc3ccc(OC/C(=C/F)CN)cc3o2)cn1` the growth was 111% (inactive).
In the case of `CC1=C[C@H]2O[C@@H]3C[C@@H](O)[C@](C)([C@@]2(C)CC1)[C@@]31CO1`, the growth is reported as 3.33% (active).
`C=C1[C@@H](C)C2[C@H](Cc3ccccc3)NC(=O)[C@]23[C@H](OC(C)=O)/C=C/[C@@](C)(O)C(=O)[C@@H](C)C/C=C/[C@H]3[C@@H]1O` (stereo not given in full) was tested, and the growth was 35% (inactive).
`O=C(CCCc1ccc(N(CCCl)CCCl)cc1)OCc1ccccc1` was tested, and the growth was 98% (inactive).
With `CN1C(=O)[C@]23SSC1(C)C(=O)N2[C@H]1Nc2ccccc2C1([C@@]12c4ccccc4N[C@@H]1N1C(=O)C4(C)SS[C@]1(C(=O)N4C)[C@H]2O)[C@@H]3O` (stereo not given in full) the growth was -88.9% (active).
With `CC1=C(CN(O)C(N)=O)C2=C(C)C3(CC3)[C@@](C)(O)C(=O)C2=C1` the growth was -35.9% (active).
In the case of `CC1=C2C(=C[C@@](C)(COC(=O)c3ccc(S(=O)(=O)F)cc3)[C@@H]2OC(=O)c2ccc(S(=O)(=O)F)cc2)C(=O)[C@](C)(O)C12CC2`, the growth is reported as -78.1% (active).
For `COC1[C@@H]2C[C@H]3C(C)(C)O[C@@](C/C=C(/C)C(=O)O)(C2=O)[C@]32Oc3c(CC=C(C)C)c4c(c(O)c3C(=O)[C@H]12)C=CC(C)(C)O4` (stereo not given in full), the growth was -72.1% (active).
For `CC1=C2C(=C[C@@](C)(C=O)[C@@H]2O)C(=O)[C@](C)(O)C12CC2`, the growth was -28.2% (active).
In the case of `CC1=C2C(=C[C@@](C)(COS(C)(=O)=O)[C@@H]2O)C(=O)[C@](C)(O)C12CC2`, the growth is reported as -33.7% (active).
`CCCCCCCCCC(=O)N[C@@](C)(CC)C(=O)N1CCC[C@H]1C(=O)N[C@@H](CC(C)C)C(=O)N[C@@](C)(CC)C(=O)N[C@@H](CCC(N)=O)C(=O)N[C@H](CCC(N)=O)C(=O)NC(C)(C)C(=O)NC(C)(C)C(=O)N[C@@H](CCC(N)=O)C(=O)N[C@H](CC(C)C)C(=O)N[C@H](CO)CC(C)C` was tested, and the growth was -63.2% (active) and -52.1% (active).
For `COc1cc(OC)c(S(=O)(=O)N(CCCl)CCCl)cc1C(=O)/C=C/c1ccc(Cl)cc1`, the growth was 101% (inactive).
For `COc1cc2c(cc1OC)[C@@H]1N(CC2)C(=O)c2ccccc2[C@@]1(C)C(=O)O`, the growth was 115% (inactive).
With `C[C@@H]1CCC/C=C/[C@H]2C[C@@H](O)C[C@@H]2[C@@H](O)/C=C/C(=O)O1` the growth was -84.3% (active).
In the case of `CC(=O)O[C@@H]1C[C@H]2O[C@@H]3C=C(C)CC[C@]3(C)[C@]1(C)[C@]21CO1`, the growth is reported as -61.3% (active).
`N#Cc1nc(-c2ccccc2)oc1N1CCC(S(=O)(=O)F)CC1` was tested, and the growth was 114% (inactive).
`CC1=C[C@H]2O[C@@H]3C[C@H]4OC(=O)/C=C\C=C\[C@H]([C@@H](C)O)OCC/C(C)=C/C(=O)OC[C@@]2(CC1)[C@]4(C)[C@]31CO1` was tested, and the growth was -62.3% (active).
For `C/C=C/CC(C)C(O)[C@H](NC(=O)[C@@H]1CCCN1C(=O)C(C)(C)NC(=O)CCCCCCC)C(=O)N[C@@](C)(CC)C(=O)N[C@@H](CCC(N)=O)C(=O)N[C@H](CCC(N)=O)C(=O)NC(C)(C)C(=O)NC(C)(C)C(=O)N[C@@H](CCC(N)=O)C(=O)N[C@H](CC(C)C)C(=O)N[C@H](CO)CC(C)C` (stereo not given in full), the growth was 118% (inactive) and -46.4% (active).

— PubChem BioAssay (NCI)
